# Assay results from PubChem BioAssay (NCATS).
# Unmarked numbers belong to inactive results. Records with an inconclusive call do not appear. A call without a number means that no potency is given here. Activity calls are given as the source filed them. Unless noted, calls come from the whole dose curve; as a rule, active = well fitted curve in the direction sought with a large enough effect; inconclusive = small, poorly fitted or top-dose-only effect, or another doubt; inactive = no such curve, though single readings can be large; an effect the other way counts as inactive or inconclusive.
# Legend:
# C33A = assay: Primary qHTS to identify gynecologic anti-cancer compounds using libraries of approved drugs and bioactive compounds (AID 1345084); conditions: Gynecologic cancer cell panel viability, ATPlite luminescence, 48 h; series mostly up to 57.5 µM; note: nearly all actives have a fitted effect of over 55% in size; note: potency is the fitted concentration of half-maximal effect
# Outline: (§1)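 Five-point cytotoxicity, 48 h drug exposure at 37 C, 5% CO2, on cells seeded 16 h beforehand. ATP content read by ATPlite luminescence.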
# CAOV3 = assay: as above; conditions: Gynecologic cancer cell panel viability, ATPlite luminescence, 48 h; series mostly up to 57.5 µM
# Outline: as §1
# CASKI = assay: as above; conditions: Gynecologic cancer cell panel viability, ATPlite luminescence, 48 h; series mostly up to 57.5 µM
# Outline: as §1
# Es-2 = assay: as above; conditions: Gynecologic cancer cell panel viability, ATPlite luminescence, 48 h; series mostly up to 57.5 µM
# Outline: as §1
# HeLa = assay: as above; conditions: Gynecologic cancer cell panel viability, ATPlite luminescence, 48 h; series mostly up to 57.5 µM
# Outline: as §1
# Hek293T = assay: as above; conditions: Gynecologic cancer cell panel viability, ATPlite luminescence, 48 h, control line for the selectivity index; series mostly up to 57.5 µM
# Outline: as §1
# JEG-3 = assay: as above; conditions: Gynecologic cancer cell panel viability, ATPlite luminescence, 48 h; series mostly up to 57.5 µM
# Outline: as §1
# PA-1 = assay: as above; conditions: Gynecologic cancer cell panel viability, ATPlite luminescence, 48 h; series mostly up to 57.5 µM
# Outline: as §1
# SKOV3 = assay: as above; conditions: Gynecologic cancer cell panel viability, ATPlite luminescence, 48 h; series mostly up to 57.5 µM
# Outline: as §1
# Tov-21-G = assay: as above; conditions: Gynecologic cancer cell panel viability, ATPlite luminescence, 48 h; series mostly up to 57.5 µM
# Outline: as §1
# Tov112D = assay: as above; conditions: Gynecologic cancer cell panel viability, ATPlite luminescence, 48 h; series mostly up to 57.5 µM
# Outline: as §1
# [1] = Drug repurposing screens with cells derived from glioblastoma tumor samples (AID 1345199); conditions: GBM patient neurospheres viability, ATP luminescence, 48 h; note: nearly all actives have a fitted effect of over 40% in size; note: potency is the fitted concentration of half-maximal effect
# Outline: (§2)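 Four patient lines of CD133+ GBM neurospheres were screened at several concentrations; hits were retested in those lines plus three slower-growing GBM lines, using 48-hour treatment and ATP-based viability.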
# astro = assay: as above; conditions: viability, ATP luminescence, 48 h; series mostly up to 45.9 µM
# Outline: as §2
# OV90 = assay: Primary qHTS to identify gynecologic anti-cancer compounds using libraries of approved drugs and bioactive compounds (AID 1345084); conditions: Gynecologic cancer cell panel viability, ATPlite luminescence, 48 h; series mostly up to 57.5 µM; note: nearly all actives have a fitted effect of over 55% in size; note: potency is the fitted concentration of half-maximal effect
# Outline: as §1
# [2] = biological target: Nuclear receptor subfamily 1 group I member 2 (Rattus norvegicus) (UniProt Q9R1A7); assay: qHTS assay for small molecule activators of the rat pregnane X receptor (rPXR) signaling pathway (AID 651751; call rule not given here); conditions: rPXR reporter cells, luciferase (One-Glo), 24 h
# Nuclear receptor subfamily 1 group I member 2 (Rattus norvegicus), sequence (Q9R1A7 whole entry, looked up): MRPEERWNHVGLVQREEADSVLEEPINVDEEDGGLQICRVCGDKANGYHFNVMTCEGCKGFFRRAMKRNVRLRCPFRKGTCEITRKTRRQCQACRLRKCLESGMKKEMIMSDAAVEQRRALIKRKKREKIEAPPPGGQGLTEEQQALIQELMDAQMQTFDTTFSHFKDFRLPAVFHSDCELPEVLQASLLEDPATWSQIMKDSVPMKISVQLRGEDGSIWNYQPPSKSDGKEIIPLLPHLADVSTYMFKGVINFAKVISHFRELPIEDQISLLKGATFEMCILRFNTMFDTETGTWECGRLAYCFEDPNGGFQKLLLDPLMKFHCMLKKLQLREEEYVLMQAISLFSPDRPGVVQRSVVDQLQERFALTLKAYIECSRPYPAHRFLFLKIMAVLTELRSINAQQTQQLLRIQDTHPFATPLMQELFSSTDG
# [3] = qHTS assay for small molecule activators of the human pregnane X receptor (PXR) signaling pathway (AID 720659; call rule not given here)
# [4] = at 91.6 µM (top of the series), tumour line A
# [5] = at 91.6 µM (top of the series), tumour line B
# [6] = at 91.6 µM (top of the series), tumour line D
# [7] = at 99.2 µM (top of the series), tumour line C
# [8] = at 46.1 µM (top of the series), tumour line C
compound,measurement,setting,value
CN(C)CCOC1=Cc2ccccc2Sc2ccc(Cl)cc21,Potency,C33A,inactive
same,Potency,CAOV3,inactive
same,Potency,CASKI,inactive
same,Potency,Es-2,inactive
same,Potency,HeLa,inactive
same,Potency,Hek293T,inactive
same,Potency,JEG-3,inactive
same,Potency,PA-1,inactive
same,Potency,SKOV3,inactive
same,Potency,Tov-21-G,inactive
same,Potency,Tov112D,inactive
CCN1C(=O)c2ccccc2C1Nc1ccc(OCCN2CCCCC2)cc1 (centres undefined),Potency,C33A,inactive
same,Potency,CAOV3,inactive
same,Potency,CASKI,inactive
same,Potency,Es-2,inactive
same,Potency,HeLa,inactive
same,Potency,Hek293T,inactive
same,Potency,JEG-3,inactive
same,Potency,PA-1,inactive
same,Potency,SKOV3,inactive
same,Potency,Tov-21-G,inactive
same,Potency,Tov112D,inactive
same,"activity, negative = cell killing","[1]; at 45.9 µM (top of the series), tumour line B",-27.4%
same,Potency,[1]; tumour line A,7.94 µM (active)
same,Potency,astro,inactive
CC[N+](CC)(CC)CCOC(=O)C(C1CCCC1)C1CCCC1,Potency,C33A,inactive
same,Potency,CAOV3,inactive
same,Potency,Es-2,inactive
same,Potency,HeLa,inactive
same,Potency,Hek293T,inactive
same,Potency,JEG-3,inactive
same,Potency,SKOV3,inactive
same,Potency,Tov-21-G,inactive
same,Potency,Tov112D,inactive
same,Potency,astro,inactive
O=C(Oc1ccccc1)c1cccc(C(=O)Oc2ccccc2)c1,Potency,C33A,inactive
same,Potency,CAOV3,inactive
same,Potency,CASKI,inactive
same,Potency,Es-2,inactive
same,Potency,HeLa,inactive
same,Potency,JEG-3,inactive
same,Potency,OV90,inactive
same,Potency,PA-1,inactive
same,Potency,SKOV3,inactive
same,Potency,Tov-21-G,inactive
same,Potency,Tov112D,inactive
same,"activity, negative = cell killing",[1]; [4],-20.2%
same,"activity, negative = cell killing",[1]; [5],-23.3%
same,"activity, negative = cell killing",[1]; [6],-9.21%
same,"activity, negative = cell killing",[1]; [7],1.54%
same,Potency,astro,inactive
CC(C)=CCNc1ncnc2c1ncn2[C@@H]1O[C@H](CO)[C@@H](O)[C@H]1O,Potency,C33A,12.6 µM (active)
same,Potency,CAOV3,7.94 µM (active)
same,Potency,CASKI,12.6 µM (active)
same,Potency,Es-2,25.1 µM (active)
same,Potency,HeLa,14.1 µM (active)
same,Potency,OV90,17.8 µM (active)
same,Potency,PA-1,7.94 µM (active)
same,Potency,SKOV3,11.2 µM (active)
same,Potency,Tov-21-G,10 µM (active)
same,Potency,Tov112D,7.08 µM (active)
CN1CCCN(C(c2ccccc2)c2ccc(Cl)cc2)CC1 (centres undefined),Potency,C33A,inactive
same,Potency,CAOV3,inactive
same,Potency,Es-2,inactive
same,Potency,HeLa,inactive
same,Potency,JEG-3,inactive
same,Potency,PA-1,inactive
same,Potency,Tov-21-G,inactive
same,Potency,Tov112D,31.6 µM (active)
same,"activity, negative = cell killing",[1]; [8],-12.3%
same,Potency,[1]; tumour line A,4.47 µM (active)
same,Potency,[1]; tumour line B,35.5 µM (active)
same,Potency,[1]; tumour line D,20 µM (active)
Nc1nc2ccccc2n1Cc1ccc(F)cc1,Potency,C33A,inactive
same,Potency,CAOV3,inactive
same,Potency,CASKI,inactive
same,Potency,Es-2,inactive
same,Potency,HeLa,inactive
same,Potency,JEG-3,inactive
same,Potency,OV90,inactive
same,Potency,PA-1,inactive
same,Potency,SKOV3,inactive
same,Potency,Tov-21-G,inactive
same,Potency,Tov112D,inactive
CCCCCCCCCCCC[N+](C)(C)Cc1ccccc1,Potency,C33A,2.51 µM (active)
same,Potency,CAOV3,5.62 µM (active)
same,Potency,CASKI,2.24 µM (active)
same,Potency,Es-2,7.94 µM (active)
same,Potency,HeLa,10 µM (active)
same,Potency,Hek293T,15.8 µM (active)
same,Potency,OV90,14.1 µM (active)
same,Potency,PA-1,8.91 µM (active)
same,Potency,SKOV3,3.16 µM (active)
same,Potency,Tov-21-G,7.94 µM (active)
same,Potency,Tov112D,25.1 µM (active)
same,Potency,astro,11.2 µM (active)
same,max response,[2],0.668%
same,outcome,[3],inactive
CC[C@@H]([C@H](C)O)n1ncn(-c2ccc(N3CCN(c4ccc(OC[C@@H]5CO[C@@](Cn6cncn6)(c6ccc(F)cc6F)C5)cc4)CC3)cc2)c1=O,Potency,C33A,11.2 µM (active)
same,Potency,CAOV3,inactive
same,Potency,HeLa,inactive
same,Potency,JEG-3,inactive
same,Potency,OV90,15.8 µM (active)
same,Potency,SKOV3,15.8 µM (active)
CN1C(=O)c2ccccc2C1=O,Potency,C33A,inactive
same,Potency,CAOV3,inactive
same,Potency,CASKI,inactive
same,Potency,Es-2,inactive
same,Potency,HeLa,inactive
same,Potency,Hek293T,inactive
same,Potency,OV90,inactive
same,Potency,PA-1,inactive
same,Potency,Tov-21-G,inactive
same,Potency,Tov112D,inactive
same,"activity, negative = cell killing",[1]; [4],-18.9%
same,"activity, negative = cell killing",[1]; [5],-9.87%
same,"activity, negative = cell killing",[1]; [6],-20.8%
same,"activity, negative = cell killing",[1]; [7],6.36%
same,Potency,astro,inactive
same,max response,[2],0.847%
same,outcome,[3],inactive
CCCCNc1ccc(C(=O)OCCN(CC)CC)cc1,Potency,C33A,inactive
same,Potency,CAOV3,inactive
same,Potency,Es-2,inactive
same,Potency,HeLa,inactive
same,Potency,Hek293T,inactive
same,Potency,JEG-3,inactive
same,Potency,OV90,inactive
same,Potency,PA-1,inactive
same,Potency,Tov-21-G,inactive
same,Potency,Tov112D,inactive
same,"activity, negative = cell killing",[1]; [8],-27.5%
same,Potency,[1]; tumour line A,14.1 µM (active)
same,Potency,[1]; tumour line D,14.1 µM (active)
same,Potency,astro,inactive
CC(C)=CCC/C(C)=C/CC/C(C)=C/C(=O)OCC(=O)[C@@]1(O)CC[C@H]2[C@@H]3CCC4=CC(=O)C=C[C@]4(C)[C@H]3[C@@H](O)C[C@@]21C,Potency,C33A,inactive
same,Potency,CAOV3,inactive
same,Potency,CASKI,inactive
same,Potency,HeLa,inactive
same,Potency,Hek293T,35.5 µM (active)
same,Potency,JEG-3,inactive
same,Potency,OV90,inactive
same,Potency,Tov-21-G,inactive
O=C1Cc2cc(Cl)ccc2N1,Potency,C33A,inactive
same,Potency,CAOV3,inactive
same,Potency,CASKI,inactive
same,Potency,Es-2,inactive
same,Potency,Hek293T,inactive
same,Potency,JEG-3,inactive
same,Potency,OV90,inactive
same,Potency,PA-1,inactive
same,Potency,SKOV3,inactive
same,Potency,Tov-21-G,inactive
same,Potency,Tov112D,inactive
O=c1[nH]c2ccccc2c(=O)n1CCCl,Potency,C33A,inactive
same,Potency,CAOV3,inactive
same,Potency,CASKI,inactive
same,Potency,Es-2,inactive
same,Potency,Hek293T,inactive
same,Potency,JEG-3,inactive
same,Potency,OV90,inactive
same,Potency,PA-1,inactive
same,Potency,SKOV3,inactive
same,Potency,Tov-21-G,inactive
same,Potency,Tov112D,inactive
Nc1ccc(O)cc1,Potency,C33A,inactive
same,Potency,CAOV3,inactive
same,Potency,CASKI,inactive
same,Potency,Es-2,inactive
same,Potency,Hek293T,inactive
same,Potency,JEG-3,inactive
same,Potency,OV90,inactive
same,Potency,PA-1,inactive
same,Potency,SKOV3,inactive
same,Potency,Tov-21-G,inactive
same,Potency,Tov112D,inactive
same,Potency,astro,35.5 µM (active)
same,max response,[2],4.17%
C=C(C)C(=O)OCC(O)CO (centres undefined),Potency,C33A,inactive
same,Potency,CAOV3,inactive
same,Potency,Es-2,inactive
same,Potency,HeLa,inactive
same,Potency,Hek293T,inactive
same,Potency,JEG-3,inactive
same,Potency,OV90,inactive
same,Potency,PA-1,inactive
same,Potency,SKOV3,inactive
same,Potency,Tov-21-G,inactive
same,Potency,Tov112D,inactive
